# Hits are enriched below; roughly 10% of the tested compounds scored in any of these assays.
# BAZ2B inh: BAZ2B (human) inhibition; Potency, µM (highest dose often 114 µM), inactives show at the highest dose activity change, negative = inhibition, actives largely listed as inhibitors; Q9UIF8; AlphaScreen BAZ2B-H3K14Ac peptide displacement; AID 504333; 360,000 tested, 4.4% active; note: potency is the fitted concentration of half-maximal effect; % is set by controls: 0 for no effect and ±100 for the full control effect; nearly all actives have a fitted effect of over 60% in size
#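 BAZ2B 50 nM plus b-H3(5-23)K14Ac 50 nM, PBS pH 7.4/0.01% Tween-20, 30 min RT; compound added (max 110 uM), 30 min RT; streptavidin donor/Ni-chelate acceptor beads 10 ug/mL final, 20 min dark; AlphaScreen read.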
# Six1-Eya2 blk: Six1/Eya2 interaction inhibition. Q15475+O00167. AlphaScreen GST-Six1/His-Eya2 binding, biochemical; stronger effect = lower value. activity change, % (concentration not given with the values). 360,000 tested, 0.56% active. AID 651725; in the data active = activity change below about -65%; inconclusive = mostly about -30% to -63%; note: % is set by controls: 0 for no effect and ±100 for the full control effect
#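 AlphaScreen with GST-Six1 and His-Eya2 (5X mix: 250 nM and 500 nM), glutathione donor and nickel acceptor beads; buffer 50 mM Tris pH 8.0, 300 mM NaCl, 1 mM TCEP; 1 h at 37 C in the dark.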
# HP1b binding inh: inhibitors of HP1-beta chromodomain binding to methylated histone tails; P83916; AlphaScreen HP1-beta / biotin-H3K9me3 peptide binding; Potency, µM (highest dose often 114 µM), without a hit: top-dose activity change, negative = inhibition, most hits filed as inhibitors; 390,000 tested, 0.56% active; AID 540317; note: potency is the fitted concentration of half-maximal effect; nearly all actives have a fitted effect of over 70% in size
# Target sequence (P83916 whole entry, looked up): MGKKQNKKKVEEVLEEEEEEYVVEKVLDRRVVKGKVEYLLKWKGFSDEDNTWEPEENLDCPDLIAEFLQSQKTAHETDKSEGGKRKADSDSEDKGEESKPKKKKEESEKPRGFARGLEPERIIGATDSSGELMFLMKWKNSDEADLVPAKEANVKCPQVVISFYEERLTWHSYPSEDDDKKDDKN
#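 Compound inhibition of the preformed complex between 50 nM HP1-beta and 50 nM biotinylated H3K9me3 peptide was read by AlphaScreen. Buffer was PBS pH 7.4 with 0.01% Tween-20. Incubations ran 30 min at room temperature, with 10 ug/mL donor/acceptor beads.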
# G9a inh: blocks human histone lysine methyltransferase G9a; Potency, µM (highest dose often 102 µM), inactives show at the highest dose activity, negative = inhibition, hits mostly inhibitors; G9a H3K9 monomethylation, AlphaScreen, 2 h; Q96KQ7; 350,000 tested, 8.8% active; AID 504332; note: potency is the fitted concentration of half-maximal effect; % is set by controls: 0 for no effect and ±100 for the full control effect; nearly all actives have a fitted effect of over 75% in size
# Target sequence (Q96KQ7 913-1193 limits assumed): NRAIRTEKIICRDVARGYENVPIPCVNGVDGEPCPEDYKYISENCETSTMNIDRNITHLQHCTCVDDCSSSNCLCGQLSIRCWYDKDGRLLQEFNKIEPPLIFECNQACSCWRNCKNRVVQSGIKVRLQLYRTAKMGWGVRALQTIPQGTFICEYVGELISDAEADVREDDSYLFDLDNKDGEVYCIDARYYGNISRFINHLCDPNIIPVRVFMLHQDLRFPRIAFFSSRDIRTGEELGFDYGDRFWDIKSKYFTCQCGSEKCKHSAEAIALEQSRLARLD
#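 Compounds were preincubated with 20 nM G9a for 15 min, after which biotinylated H3K9 peptide (500 nM) and SAM (20 uM) started a 2 h room-temperature reaction. Monomethylated product was quantified by antibody-based AlphaScreen chemiluminescence.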
# JMJD2A Tudor inh: JMJD2A Tudor domain (human) inhibition | AlphaScreen JMJD2A-Tudor / H3K4me3 peptide binding | Potency, µM (series often up to 114 µM), without a hit: at the highest dose activity change, negative = inhibition, hits mostly inhibitors | 390,000 tested, 4.4% active; note: potency is the fitted concentration of half-maximal effect; % is set by controls: 0 for no effect and ±100 for the full control effect; nearly all actives have a fitted effect of over 50% in size
# CtBP-E1A inh: blocks the CtBP interaction with E1A; AID 651724; AlphaScreen GST-E1A/His-CtBP binding, 1536-well; stronger effect = lower value; activity change, % (no concentration beside the values); 340,000 tested, 0.49% active; in the data active = activity change below about -65%; inconclusive = mostly about -30% to -63%; note: % is set by controls: 0 for no effect and ±100 for the full control effect
#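 In 5 uL wells, 23 nL compound meets equimolar GST-E1A and His-CtBP (5X stock 125 nM each) for 2 h, 37 °C. Beads (5X, 50 ug/mL) then 1 h, 37 °C, dark.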
# An asterisk follows results filed as active; u = inconclusive; x = no result given; [ ] = dose if it differs, or a comment. Unless noted, calls come from the whole dose curve; as a rule, active = well fitted inhibition curve with a large enough effect; inconclusive = small, poorly fitted or top-dose-only effect; inactive = no such curve, though single readings can be large or run the other way.
SMILES,BAZ2B inh,Six1-Eya2 blk,HP1b binding inh,G9a inh,JMJD2A Tudor inh,CtBP-E1A inh
CCOC(=O)CNC=C(C(=O)OCC)C(=O)OCC,0.5%,13.0,19.3%,9.9%[59 µM],-13.4%,-0.9
COc1ccc(C)c2sc(N(Cc3cccnc3)C(=O)CCc3ccccc3)nc12,-24.5%,x,29.0%,u,-23.4%,x
Cc1cc(C(=O)COC(=O)c2cccn2C)c(C)n1Cc1ccco1,44.7µM*,u,u,17.8µM*,50.1µM*,x
CCc1nnc2c(Nc3ccccc3Br)nc3ccccc3n12,-0.7%,x,36.8%,8.5%[59 µM],17.5%,x
COC(=O)c1ccc2c(c1O)C(=O)c1ccccc1C2=O,u,u,-17.6%,12.6µM*,u,u
COc1ccc(Cl)cc1C(=O)NCC(c1ccc(N(C)C)cc1)N1CCOCC1 (stereo not given),-21.4%,x,-13.7%,u,-20.9%,x
CC1CN(CC(=O)Nc2cc(S(=O)(=O)N3CCCC3)ccc2Cl)CC(C)O1 (stereo not given),x,1.8,14.8%[57 µM],4.5%,-6.6%,x
O=C(NCCCn1ccnc1)c1ccncc1,56.2µM*,3.9,11.3%,5.7%[12.7 µM],-12.7%,3.7
Cc1cccc(S(=O)(=O)N2CCN(S(=O)(=O)c3ccc4c(c3)OCCO4)CC2)c1,x,x,x,x,-13.7%,x
O=C(NCC(c1ccccc1)c1ccccc1)c1nn(-c2ccccc2Cl)nc1CO,-0.2%,x,34.2%,9.7%[59 µM],-14.8%,x
CCn1c(-c2ccccc2Cl)nn(CC(=O)Nc2ccc(OC)cc2)c1=S,4.3%,14.1,-0.7%,x,-10.8%,-0.4
C/C(=N\Nc1nc2ccccc2[nH]1)c1ccc2c(c1)OCCO2,31.6µM*,-11.6,u,u,50.1µM*,-16.1
CC(C)N1C/C(=C/c2ccsc2)C(=O)/C(=C/c2ccsc2)C1,44.7µM*,3.9,-12.5%,u,u,2.3
O=C(/C=C/c1ccco1)Nc1cccnc1,-35.6%,-0.7,45.2%,x,-4.2%,6.3
CC(C)[C@@H]1NC(=O)c2cc([N+](=O)[O-])cc(F)c2NCCC[C@@H](C(N)=O)NC(=O)[C@H](CO)NC1=O,u,x,x,39.8µM*,x,x
CN(C)c1cccc(C(=O)Nc2nnc(Cc3ccccc3)s2)c1,-31.3%,26.7,4.2%,39.8µM*,u,-8.0
CC(=O)Nc1ccc(C=NNc2ccc([N+](=O)[O-])cc2S(=O)(=O)Nc2ccccc2C(=O)O)cc1,x,-3.5,12.4%,x,u,-13.3
CCCCn1c(-c2csc(C(C)C)c2)n[nH]c1=S,-7.7%,9.5,u,3.98µM*,79.4µM*,-6.4
NS(=O)(=O)c1ccc(NC(=O)Cc2cccs2)cc1,1.9%,-10.1,4.5%,-5.2%[59 µM],-7.5%,-1.7
CC(/C=C/c1ccco1)=N/NC(=O)c1ccc(C)nc1,-15.7%,-4.0,9.3%,-20.3%,-23.5%,10.4
COc1ccc(NC(=O)CSc2ccc(-c3ccco3)nn2)cc1,-37.1%,-5.3,3.5%,x,-29.4%,3.1
CC1CCN(C(=O)c2cc(-c3ccc(Cl)cc3)on2)CC1,2.8%,x,46.4%,4.5%[59 µM],3.8%,x
CCc1ccc(Nc2n[n+](-c3ccccc3)c(-c3ccc(OCc4ccccc4)cc3)s2)cc1,50.1µM*,-1.1,20.6%,u,-26.9%,5.6
C#CCOCCOCCOCCNc1nc(N2CCN(C(=O)[C@H](CCCCN)n3cc(C(N)CO)nn3)CC2)nc(N2CCN(C(=O)[C@H](CCC(=O)O)n3cc(C(N)CC(C)C)nn3)CC2)n1 (stereo not given in full),20µM*,x,x,u,x,x
CCOC(=O)c1ccc(NC(=O)c2c(-c3c(F)cccc3Cl)noc2C)cc1,-11.4%,x,44.8%,-12.9%[59 µM],-4.5%,x
SMILES,BAZ2B inh,Six1-Eya2 blk,HP1b binding inh,G9a inh,JMJD2A Tudor inh,CtBP-E1A inh
COc1cc(OC)c2ccc(=O)oc2c1C(CCN1CCCC1)c1ccc(N(C)C)cc1 (stereo not given),39.8µM*,-16.4,-22.1%,-8.7%[59 µM],56.2µM*,-16.4
Cc1ccc(NS(=O)(=O)c2ccc(C)c(NC(=O)c3ccc(S(=O)(=O)N4CCCCCC4)cc3)c2)c(C)c1,x,-6.7,x,x,x,-5.3
Oc1cccc2ccc(Nc3ccccn3)nc12,5.01µM*,-90.8*,29.2%,u,17.8µM*,-100.0*
Cc1nc(C)c(CCNC(=O)c2ccc(C(F)(F)F)cc2)s1,4.5%,4.2,21.1%,44.7µM*,-7.6%,-1.8
O=C(c1csnn1)N1CCC[C@@]2(CCN(c3ccncc3)C2)C1,x,x,x,0.9%[12.7 µM],x,x
COc1cc(-c2ncc3ccccn23)cc(OC)c1OC,44.7µM*,-4.8,50.1µM*,25.1µM*,11.2µM*,-6.9
Cc1ccc(-c2nnn(CC(=O)N(CCO)C(C(=O)NC3CCCCC3)c3ccncc3)n2)o1 (stereo not given),-11.2%,-3.8,u,44.7µM*,-12.0%[11.4 µM],x
O=C1C=CC(=O)N1c1ccccc1N1C(=O)C=CC1=O,x,-13.1,2.82µM*,x,2.82µM*,-22.6
C=CCn1c(SCC(=O)Nc2cc(NC(C)=O)ccc2OC)nnc1-c1ccccn1,79.4µM*,-5.6,16.3%,-4.1%,u,-0.8
Cc1ccc2c(C)c(C(=O)Nc3ccc(S(=O)(=O)Nc4onc(C)c4C)cc3)oc2c1,u,-27.8,-11.7%,70.8µM*,-32.4%,u
COc1ccc(CCNCCC(c2ccccc2)c2ccccc2)cc1OC,x,-17.9,x,x,x,-11.4
O=S(=O)(c1ccc(Cl)cc1)N(CCCN1CCOCC1)Cc1cccs1,50.1µM*,2.6,14.8%,28.2µM*,8.91µM*,x
CCc1ccc(Nc2nc3ccccc3c(=O)s2)cc1,-2.0%,0.0,38.9%,-4.7%[59 µM],-0.7%,1.4
O=C(Cc1cccs1)NCCS(=O)(=O)N1CCN(c2ccccc2)CC1,x,6.5,x,x,x,-0.6
Cc1cc2[nH]c(=S)[nH]c2cc1C,-7.4%,-5.4,39.8µM*,1.78µM*,u,-17.6
O=C(NC(Cc1c[nH]c2ccccc12)C(=O)OCC(=O)c1cccc2ccccc12)c1cccs1 (stereo not given),-23.8%,-18.5,13.0%,u,-31.4%,-18.7
CC(C)NC(=S)N/N=C1\CCCCC1C1CCCCC1 (stereo not given),u,u,-45.4%,22.4µM*,u,u
